# Results: the supplement of paper PMC12282887
# ± gives the standard deviation of the averaged measurements.
# Legend:
# Experiment in all cases: promoter activity interaction Z-score (Lux/OD deviation from empty-vector control); higher = stronger promoter induction by the compound
# [1] = tested on: E. coli BW25113 acrABp lux reporter
# Outline: (§1)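 E. coli BW25113 luxCDABE reporter strains grew at 37°C in 40 µl LB Lennox in 384-well plates, with OD600 and luminescence read every 30 min for 12 h. After integration over 0–8 h for wild type or 1–9 h for deletion strains, wells under 10% of the median growth value were removed. Each score is the Z-transformed residual of growth-normalised luminescence fitted against a control.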
# [2] = tested on: E. coli BW25113 marRABp lux reporter
# Outline: as §1
# [3] = tested on: E. coli BW25113 micFp lux reporter
# Outline: as §1
# [4] = tested on: E. coli BW25113 ompFp lux reporter
# Outline: as §1
# [5] = tested on: E. coli BW25113 robp lux reporter
# Outline: as §1
# [6] = tested on: E. coli BW25113 soxSp lux reporter
# Outline: as §1
# [7] = tested on: E. coli BW25113 tolCp lux reporter
# Outline: as §1
# [8] = 0.07 µg/ml, genetic background: wild type
# [9] = 0.07 µg/ml, genetic background: ΔmarA
# [10] = 0.07 µg/ml, genetic background: Δrob
# [11] = 0.07 µg/ml, genetic background: ΔsoxS
# [12] = 0.15 µg/ml, genetic background: wild type
# [13] = 0.15 µg/ml, genetic background: ΔmarA
# [14] = 0.15 µg/ml, genetic background: Δrob
# [15] = 0.15 µg/ml, genetic background: ΔsoxS
# [16] = 0.29 µg/ml, genetic background: wild type
# [17] = 0.29 µg/ml, genetic background: ΔmarA
# [18] = 0.29 µg/ml, genetic background: Δrob
# [19] = 0.29 µg/ml, genetic background: ΔsoxS
smiles,measurement,setting,value
NCC[C@H](O)C(=O)N[C@@H]1C[C@H](N)[C@@H](O[C@H]2O[C@H](CN)[C@@H](O)[C@H](O)[C@H]2O)[C@H](O)[C@H]1O[C@H]1O[C@H](CO)[C@@H](O)[C@H](N)[C@H]1O [Amikacin],promoter activity interaction Z-score,[1]; [8],-0.0946 ± 0.19
same,promoter activity interaction Z-score,[1]; [9],-0.446 ± 0.067
same,promoter activity interaction Z-score,[1]; [10],-0.0638 ± 0.15
same,promoter activity interaction Z-score,[1]; [11],0.407 ± 0.79
same,promoter activity interaction Z-score,[1]; [12],-0.184 ± 0.091
same,promoter activity interaction Z-score,[1]; [13],0.671 ± 0.15
same,promoter activity interaction Z-score,[1]; [14],0.0534 ± 0.092
same,promoter activity interaction Z-score,[1]; [15],0.0811 ± 0.13
same,promoter activity interaction Z-score,[1]; [16],0.115 ± 0.19
same,promoter activity interaction Z-score,[1]; [17],-0.213 ± 0.41
same,promoter activity interaction Z-score,[1]; [18],0.174 ± 0.22
same,promoter activity interaction Z-score,[1]; [19],0.725 ± 0.52
same,promoter activity interaction Z-score,[2]; [8],-0.0461 ± 0.062
same,promoter activity interaction Z-score,[2]; [9],-0.273 ± 0.075
same,promoter activity interaction Z-score,[2]; [10],-0.255 ± 0.1
same,promoter activity interaction Z-score,[2]; [11],-0.0126 ± 0.0034
same,promoter activity interaction Z-score,[2]; [12],-0.123 ± 0.09
same,promoter activity interaction Z-score,[2]; [13],-0.134 ± 0.044
same,promoter activity interaction Z-score,[2]; [14],-0.00793 ± 0.05
same,promoter activity interaction Z-score,[2]; [15],-0.13 ± 0.069
same,promoter activity interaction Z-score,[2]; [16],0.0977 ± 0.14
same,promoter activity interaction Z-score,[2]; [17],0.566 ± 0.32
same,promoter activity interaction Z-score,[2]; [18],0.0547 ± 0.082
same,promoter activity interaction Z-score,[2]; [19],0.193 ± 0.079
same,promoter activity interaction Z-score,[3]; [8],0.278 ± 0.0046
same,promoter activity interaction Z-score,[3]; [9],-0.0226 ± 0.005
same,promoter activity interaction Z-score,[3]; [10],0.217 ± 0.22
same,promoter activity interaction Z-score,[3]; [11],0.0839 ± 0.14
same,promoter activity interaction Z-score,[3]; [12],0.512 ± 0.097
same,promoter activity interaction Z-score,[3]; [13],-0.00684 ± 0.057
same,promoter activity interaction Z-score,[3]; [14],0.12 ± 0.33
same,promoter activity interaction Z-score,[3]; [15],0.119 ± 0.33
same,promoter activity interaction Z-score,[3]; [16],-0.0466 ± 0.17
same,promoter activity interaction Z-score,[3]; [17],-0.0853 ± 0.18
same,promoter activity interaction Z-score,[3]; [18],0.176 ± 0.21
same,promoter activity interaction Z-score,[3]; [19],0.577 ± 0.056
same,promoter activity interaction Z-score,[4]; [8],0.0689 ± 0.025
same,promoter activity interaction Z-score,[4]; [9],-0.0472 ± 0.084
same,promoter activity interaction Z-score,[4]; [10],-0.503 ± 0.43
same,promoter activity interaction Z-score,[4]; [11],0.197 ± 1.1
same,promoter activity interaction Z-score,[4]; [12],0.165 ± 0.46
same,promoter activity interaction Z-score,[4]; [13],-0.0471 ± 0.24
same,promoter activity interaction Z-score,[4]; [14],-0.472 ± 0.32
same,promoter activity interaction Z-score,[4]; [15],-0.668 ± 0.2
same,promoter activity interaction Z-score,[4]; [16],0.00226 ± 0.33
same,promoter activity interaction Z-score,[4]; [17],-0.365 ± 0.65
same,promoter activity interaction Z-score,[4]; [18],-0.428 ± 0.22
same,promoter activity interaction Z-score,[4]; [19],-0.0742 ± 0.3
same,promoter activity interaction Z-score,[5]; [8],0.19 ± 0.2
same,promoter activity interaction Z-score,[5]; [9],-0.331 ± 0.085
same,promoter activity interaction Z-score,[5]; [10],0.0353 ± 0.83
same,promoter activity interaction Z-score,[5]; [11],-0.155 ± 0.68
same,promoter activity interaction Z-score,[5]; [12],0.0679 ± 0.58
same,promoter activity interaction Z-score,[5]; [13],-0.461 ± 0.45
same,promoter activity interaction Z-score,[5]; [14],-0.248 ± 0.33
same,promoter activity interaction Z-score,[5]; [15],-0.642 ± 0.14
same,promoter activity interaction Z-score,[5]; [16],-0.115 ± 0.051
same,promoter activity interaction Z-score,[5]; [17],0.598 ± 0.21
same,promoter activity interaction Z-score,[5]; [18],-1.2 ± 0.31
same,promoter activity interaction Z-score,[5]; [19],-0.0862 ± 0.53
same,promoter activity interaction Z-score,[6]; [8],0.354 ± 0.11
same,promoter activity interaction Z-score,[6]; [9],0.016 ± 0.15
same,promoter activity interaction Z-score,[6]; [10],0.176 ± 0.043
same,promoter activity interaction Z-score,[6]; [11],0.0385 ± 0.3
same,promoter activity interaction Z-score,[6]; [12],0.336 ± 0.13
same,promoter activity interaction Z-score,[6]; [13],0.137 ± 0.1
same,promoter activity interaction Z-score,[6]; [14],0.346 ± 0.51
same,promoter activity interaction Z-score,[6]; [15],-0.156 ± 0.15
same,promoter activity interaction Z-score,[6]; [16],0.219 ± 0.2
same,promoter activity interaction Z-score,[6]; [17],-0.031 ± 0.32
same,promoter activity interaction Z-score,[6]; [18],-0.131 ± 0.29
same,promoter activity interaction Z-score,[6]; [19],0.0937 ± 0.57
same,promoter activity interaction Z-score,[7]; [8],-0.282 ± 0.25
same,promoter activity interaction Z-score,[7]; [9],-0.355 ± 0.29
same,promoter activity interaction Z-score,[7]; [10],1.45 ± 1.6
same,promoter activity interaction Z-score,[7]; [11],1.15 ± 0.34
same,promoter activity interaction Z-score,[7]; [12],0.0971 ± 0.8
same,promoter activity interaction Z-score,[7]; [13],0.793 ± 0.15
same,promoter activity interaction Z-score,[7]; [14],0.637 ± 0.84
same,promoter activity interaction Z-score,[7]; [15],-0.668 ± 0.34
same,promoter activity interaction Z-score,[7]; [16],1.16 ± 1.8
same,promoter activity interaction Z-score,[7]; [17],-0.226 ± 1.1
same,promoter activity interaction Z-score,[7]; [18],1.53 ± 1.6
same,promoter activity interaction Z-score,[7]; [19],1.21 ± 0.019
